# High-throughput results: PubChem, National Center for Advancing Translational Sciences (NCATS)
# Rows were chosen to be rich in hits. Some 12% of all compounds tested hit in one or more screens of this group.
# Sfp inh: inhibitors of Bacillus subtilis Sfp phosphopantetheinyl transferase; Biochemical Sfp PPTase activity, qHTS; Potency, µM, for the others: largest response in the series, negative = inhibition, usual class: inhibitors; hit rate 3.5% among 310,000; AID 1490;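 further: the enzyme is Sfp with the accession as filed and its product quenches rhodamine fluorescence; 0% = enzyme reaction without inhibitor and -100% = no enzyme wells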
#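 Fluorescence-quenching assay with 15 nM Sfp, 5 uM rhodamine-CoA and 12.5 uM BHQ-2-labelled ybbR peptide in pH 7.6 Hepes/MgCl2 buffer. Enzyme was pre-incubated with compound for 15 min at room temperature. Rate was taken from the 30-min fluorescence change (525/598 nm).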
# RORgamma inh: inhibitors of mouse ROR gamma transcriptional activity; Drosophila S2 Gal4-RORgamma UAS-luciferase reporter, 20 h; Potency, µM (titrated, usually from 53.6 µM), inactives show at the highest dose activity change, negative = inhibition, hits mostly inhibitors; hit rate 5.4% among 310,000; further: nearly all actives have a fitted effect of over 60% in size
# Target sequence (P51450 whole entry, looked up, the tested form may be a part): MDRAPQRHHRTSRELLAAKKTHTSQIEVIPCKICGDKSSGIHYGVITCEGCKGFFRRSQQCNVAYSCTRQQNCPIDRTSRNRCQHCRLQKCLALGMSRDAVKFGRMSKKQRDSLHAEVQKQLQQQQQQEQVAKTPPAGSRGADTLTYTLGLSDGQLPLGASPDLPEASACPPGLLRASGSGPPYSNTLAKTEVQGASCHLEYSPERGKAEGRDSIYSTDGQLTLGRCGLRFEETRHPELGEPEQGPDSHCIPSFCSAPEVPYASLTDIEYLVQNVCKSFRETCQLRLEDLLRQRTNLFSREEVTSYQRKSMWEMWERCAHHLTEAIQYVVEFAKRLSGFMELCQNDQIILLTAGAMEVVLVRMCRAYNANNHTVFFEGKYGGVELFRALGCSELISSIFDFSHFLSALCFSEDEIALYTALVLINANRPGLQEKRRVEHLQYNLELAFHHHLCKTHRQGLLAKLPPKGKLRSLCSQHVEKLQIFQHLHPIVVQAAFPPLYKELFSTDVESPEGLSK
#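 A Gal4/UAS one-hybrid system in insect cells: metallothionein-promoter Gal4–ROR gamma fusion plus Photinus luciferase reporter. Copper sulfate 700 uM final, 20 hr ambient incubation, luminescent detection after 10 min with reagent.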
# ALDH1A1 inh: blocks purified human ALDH1A1 activity. P00352. Purified ALDH1A1, NADH fluorescence, propionaldehyde substrate. Potency, µM (top dose mostly 75.3 µM), inactives show at the highest dose activity, negative = inhibition, most hits filed as inhibitors. hit rate 7.3% among 220,000. AID 1030; active means well fitted inhibition curve with a large enough effect, not every such curve was filed as active; inconclusive means small, poorly fitted or top-dose-only effect, or another doubt; inactive means no such curve, though single readings can be large or run the other way;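 further: plate controls were no enzyme wells and a reference inhibitor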
# Gal4-VP16 FLuc: counter-screen for ROR gamma inhibitors: Gal4-VP16 reporter | Drosophila S2 Gal4-VP16 UAS-luciferase, luminescence, 20 h | Potency, µM (doses to about 53.6 µM), for inactives: top-dose activity, negative = inhibition, hits mostly inhibitors | hit rate 3.5% among 310,000 | AID 2546;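 further: Gal4-VP16 expression switched on by copper sulfate through the metallothionein promoter; nearly all actives have a fitted effect of over 50% in size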
# PLK1 PBD block: PLK1 (human) polo-box domain binding inhibition | Plk1 PBD binding of FITC phosphopeptide, fluorescence polarization | Potency, µM, for the others: max response, negative = inhibition, hits mostly inhibitors | hit rate 2.8% among 360,000 | AID 720504; further: series mostly up to about 57 µM; nearly all actives have a fitted effect of over 65% in size
# Numbers without * were called inactive; u = inconclusive; x = no result given; [ ] = remark or other dose. Unless noted, the call rests on the fitted dose curve; in most records, active means well fitted curve in the direction sought with a large enough effect; inconclusive means small, poorly fitted or top-dose-only effect, or another doubt; inactive means no such curve, though single readings can be large; an effect the other way counts as inactive or inconclusive. Unless noted, on the % scale 0 is the no-effect control and ±100 the full control effect; potency means the concentration at half of the fitted maximal effect.
SMILES,Sfp inh,RORgamma inh,ALDH1A1 inh,Gal4-VP16 FLuc,PLK1 PBD block
O=C(CSc1nnc(CNC(=O)c2ccccc2F)o1)Nc1ccc2c(c1)OCO2,0%,-16%,u,15%,-18%
COc1ccc(-c2noc(CN(C)C(=O)CCCN3C(=O)[C@H]4CC=CC[C@H]4C3=O)n2)cc1,x,x,x,x,-2%
Cc1cc2nc(-c3cccc(Br)c3)c(CC3CCCCC3)n2c(C)c1Br,x,x,x,x,2%
S=C(NCc1ccco1)Nc1ccccc1,19%,8.9µM*,29%,u,-10%
Cc1cc2ncn(-c3ncnc4scc(-c5ccccc5)c34)c2cc1C,2%,5.6µM*,u,-25%,29%
CC(Sc1nc(C(F)(F)F)nc2ccccc12)C(=O)NC1CCCC1 (centres undefined),x,x,x,x,-3%
COc1ccc(C#Cc2cccc(-c3nc(C(=O)NCc4ccc(Oc5ccccc5)cc4)cc4c3[C@@H](CCO)N(S(=O)C(C)(C)C)C4)c2)cc1OC (some centres undefined),x,x,x,x,-4%
O=C(CSc1ncnc2c1nnn2Cc1ccccc1F)NCC1CCCO1 (centres undefined),0%,13µM*,x,-29%,-11%
COc1ccc(Cn2c(CCC(=O)Nc3ccc(C)cc3)nc3cccnc32)cc1,2%,-31%,10%,-10%,24µM*
COc1ccc(Cl)cc1NC(=S)Nc1cccnc1,25µM*,-11%,-1%,-12%,-20%
CCOC(=O)/C(=N/Nc1ccccc1)Sc1nnnn1-c1ccc(C)cc1,0%,u,7.1µM*,-7%,-17%
N#C/C(=C1/CCCCCN1)c1nc2ccccc2[nH]1,u,-24%,8.9µM*,-12%,-4%
COc1cc(C=NNc2ccccc2)ccc1OC(=O)c1ccccc1,x,x,x,x,-5%
CCN(CC)c1ccc(C(=O)NC(=S)Nc2cc(S(=O)(=O)N3CCOCC3)ccc2-n2cncn2)cc1,-10%,-8%,-6%,1%,-12%
COc1ccc(C(=O)NNC(=O)C(=O)/C=C(\O)c2ccc(C)cc2)cc1,-2%,13µM*,x,u,-8%
C/C(=N/NC(=O)c1ccc(O)cc1)c1cccc([N+](=O)[O-])c1,-7%,3.2µM*,u,13µM*,-19%
CCCn1c(SCC(=O)Nc2nonc2C)nnc1-c1ccoc1C,25%,7%,0%,17%,u
CN(c1ccccc1)S(=O)(=O)c1ccc(C(=O)Nc2nnc(-c3ccc(F)cc3)o2)cc1,12%,1µM*,-1%,1.6µM*,u
COc1ccc(OC)c(NC(=O)CCCN2C(=O)C3C4C=CC(C4)C3C2=O)c1 (centres undefined),4%,-4%,u,-8%,0%
O=C(NC1CC1)C1Nc2ccc(OC(F)(F)F)cc2C2C=CCC12 (centres undefined),x,x,x,x,4%
C/C(Cl)=C\Cn1c(O)c(N=NC(N)=S)c2cc(Br)ccc21,7%,3.2µM*,0.45µM*,3.2µM*,-13%
CCN(CC)C(=O)c1sc(NC(=O)c2ccncc2)c(C(=O)OC)c1C,28µM*,14%,14µM*,3%,-20%
CCN(CC(=O)NCc1ccc(F)cc1)CC(=O)Nc1ccc(S(=O)(=O)N2CCCC2)cc1,u,-13%,11µM*,6%,-4%
O=c1[nH]c(SCc2c(Cl)c(Cl)c(Cl)c(Cl)c2Cl)nc(=S)[nH]1,x,x,-4%[13.5 µM],x,x
Nc1cc(N)nc(SCC(=O)Nc2ccc(Br)cc2Cl)n1,12%,u,5%,3%,11µM*
SMILES,Sfp inh,RORgamma inh,ALDH1A1 inh,Gal4-VP16 FLuc,PLK1 PBD block
CCCN1CCN(CCCNC(=O)Cn2nc(C)n3c(cc4cc(F)ccc43)c2=O)CC1,21%,-6%,x,-14%,30µM*
COc1ccc2cc(C(=O)C3CCCN(Cc4cccc(C)n4)C3)ccc2c1 (centres undefined),1%,2µM*,u,13µM*,-6%
O=C(O)c1ccc(NC(=S)NC(NC(=O)c2ccco2)C(Cl)(Cl)Cl)cc1 (centres undefined),-7%,1%,40µM*,-5%,-3%
CC(C)(C)C(=O)c1c(N)[nH]c(C(=O)c2ccccc2)c1-c1c(F)cccc1F,x,x,x,x,-14%
CCCCC1=CC2=C(c3ccco3)C(=O)C(C)(OC(=O)c3ccc(OC)cc3)C(=O)C2=CN1CC1CC1 (centres undefined),17%,-17%,2%[13.5 µM],-10%,-19%
COc1ccc(CNc2nc(-c3ccccc3)nn2C(=O)c2cccs2)cc1,-12%,-2%,25µM*,3%,5%
Cc1cccc(COC[C@H](Cc2ccccc2)N2CCN(C(=O)c3ccc(Cl)c(Cl)c3)CCC2=O)c1,x,x,x,x,-17%
CCCCC1=CC2=C(c3ccco3)C(=O)C(C)(OC(=O)c3ccc(OC)cc3)C(=O)C2=CN1Cc1ccco1 (centres undefined),45µM*,0%,u,2%,u
Cc1nn(-c2nnc(NC3CCCCC3)nn2)c(C)c1Br,3%,-1%,14µM*,-16%,-3%
Cc1ccc(S(=O)(=O)NC(=O)C2(C)CCN2C(=O)Cc2cccs2)cc1 (centres undefined),x,x,x,x,-19%
COc1cccc(S(=O)(=O)N(C)C[C@@H]2OCc3cn(nn3)CCCC(=O)N([C@@H](C)CO)C[C@H]2C)c1,x,x,x,x,-16%
COc1ccc(-c2oc(NC(=O)CSc3ncn[nH]3)c(C#N)c2-c2ccc(OC)cc2)cc1,9%,36%,-9%,5%,-7%
COCCNC(=S)N(Cc1cccs1)Cc1cc2cccc(C)c2[nH]c1=O,u,-6%,13µM*,0%,-2%
COc1cc(NC(C)CCCN)c2nc(C)ccc2c1Oc1ccc(F)cc1 (centres undefined),x,x,x,x,-12%
C=CCNC(=S)N/N=C/c1ccccc1OCCOc1ccccc1,13%,2.5µM*,x,5µM*,-2%
COc1ccc(/C=C/CN2CCCC(CO)(Cc3cccc(Cl)c3)C2)cc1 (centres undefined),0%,-13%,20µM*,u,8%
CCCCC1CCC(c2nc(-c3ccccn3)no2)CC1 (centres undefined),-13%,u,-7%,13µM*,-2%
CCc1ccc2c(c1)c1nc(C)sc1n2CC,28µM*,10µM*,32µM*,11µM*,-8%
COc1cc(C2Nc3cccc4cccc(c34)N2)cc(OC)c1OC(C)=O,-26%,-22%,u,-10%,u
N#CC(=Cc1ccnc2ccccc12)c1ccccc1,x,x,x,x,3%
CCCNC(=O)C1(C)CCN(Cc2ccc(C)c3ccccc23)C1 (centres undefined),x,x,x,x,-19%
Oc1ccc(Br)cc1CNc1nccs1,9%,-5%,x,0%,-10%
CCCCSCc1nc2ccccn2c1Br,-2%,11µM*,-14%,-5%,-5%
